Assay results taken from PubChem BioAssay (NCI).
About 79,000 compounds went through this panel and 15% of them were active in at least one assay; those are over-represented in the sample as a whole. A number with no mark means an inactive call. Active and inactive are the calls of the source. No stated cut-off is given here; in the data, active means growth inhibition above about 70%; inactive means the rest.

Legend:
[1] = NCI Yeast Anticancer Drug Screen. Data for the rad50 strain (AID 155);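 further: 0% = growth of vehicle-only cultures of the same strain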; details: S. cerevisiae rad50 strain growth inhibition; at 50.0 µM; hits give high values
Outline: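 Growth of the mutant yeast was measured after compound exposure and referenced to vehicle-treated cultures.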

[2] = NCI Yeast Anticancer Drug Screen. Data for the mec2-1 strain (AID 157); details: S. cerevisiae mec2-1 strain, at 50.0 µM, hits give high values
Outline: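 Test agents were screened against the mec2-1 yeast strain, with defined DNA repair or cell cycle alteration. Growth was scored as inhibition against vehicle-only controls.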

[3] = NCI Yeast Anticancer Drug Screen. Data for the sgs1 mgt1 strain (AID 161);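 further: 0% = growth of cultures given vehicle only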; details: S. cerevisiae sgs1 mgt1 strain, at 50.0 µM, hits give high values
Outline: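 Genetically altered yeast, compound exposure, growth inhibition relative to vehicle.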

[4] = NCI Yeast Anticancer Drug Screen. Data for the cln2 rad14 strain (AID 165);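 further: 0% = growth equal to vehicle treated cultures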; details: S. cerevisiae cln2 rad14 strain, at 50.0 µM, hits give high values
Outline: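 Growth of compound-exposed yeast (cln2 rad14 genotype) measured and expressed as inhibition relative to vehicle.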

[5] = NCI Yeast Anticancer Drug Screen. Data for the bub3 strain (AID 167); details: S. cerevisiae bub3 mutant strain, at 50.0 µM, hits give high values
Outline: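 Whole-cell yeast assay. The mutant strain was incubated with compounds, and growth inhibition was determined by comparison with vehicle-treated cells.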

[6] = NCI Yeast Anticancer Drug Screen. Data for the mlh1 rad18 strain (AID 175); details: S. cerevisiae mlh1 rad18 strain growth inhibition; at 50.0 µM; hits give high values
Outline: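 In this whole-cell yeast screen, a strain with altered DNA damage repair is challenged with compound, and its growth is measured against matched vehicle-treated controls.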

SMILES | growth inhibition [1] | growth inhibition [2] | growth inhibition [3] | growth inhibition [4] | growth inhibition [5] | growth inhibition [6]
CC(=O)NNc1nc(C)c(C(/C=C/c2ccc([N+](=O)[O-])cc2)=N/NC(N)=S)s1 | -8.6% | -2.25% | -10% | -12.4% | -7.2% | 6.7%
CN(C)c1ccc(C2SCC(=O)N2NS(=O)(=O)c2cccc(C(=O)O)c2)cc1 (stereo unspecified) | 5.05% | -21.2% | -10.8% | 4.75% | -24.6% | -2.2%
Cc1ccc(O)c(C2CC(C#N)CCN2C)c1 (stereo unspecified) | -0.65% | -12.2% | -16.5% | -6.35% | -18.9% | -7.3%
Cc1ccc(C2(O)CC(c3ccc([N+](=O)[O-])o3)=NN2C(=O)COc2ccccc2Cl)cc1 (stereo unspecified) | 46.1% | -15.2% | -0.45% | 0.15% | -1.9% | -6.45%
O=C(O)C1CC=CCC1C(=O)Nc1cccc(O)c1 (stereo unspecified) | -16.9% | -30.8% | -51.7% | 38.5% | -40% | 6.25%
Cc1nc(-n2nc(-c3ccccc3)cc2-c2ccccc2)sc1C(=O)CC(=O)C(=O)Nc1ccc(Cl)c(Cl)c1 | 6.15% | -5.55% | 24.6% | 13.8% | 48.5% | 24.8%
COc1cc([N+](=O)[O-])c2[nH]c(=O)ccc2c1 | -11.7% | 19.7% | -4.5% | -7.2% | -2.05% | 3.45%
N#CNc1c2ccccc2nc2ccccc12 | -12.1% | 1.05% | -16.6% | 2.85% | 6.5% | -4.75%
O=C1NC(=NC2CCCCC2)C2(CCN(CCCC3(c4ccc(F)cc4)OCCO3)CC2)N1c1ccccc1 | -18.8% | -17.2% | -6.3% | 5% | -5% | -1.45%
C[N+]1(CCc2ccccc2)CCOCC1 | -13.6% | 3.9% | 0.8% | -38% | 1.5% | 2.8%
O=C(O)CCc1ccccc1C(=O)O | 19.6% | -19.6% | -2% | -9.8% | -10.1% | 9.5%
O=C1c2ccccc2-c2cc(F)ccc21 | 18.3% | -10.4% | -7.4% | -6.25% | 17.6% | -0.1%
C/C(=N\NC(=S)Nc1ccc([N+](=O)[O-])cc1S(=O)(=O)O)c1ccccn1 | 12.6% | 20.4% | -5.85% | -2.35% | -0.4% | 22.9%
CN(C=O)c1c(F)cc(C(=O)O)cc1F | 3.05% | 4.1% | -3.3% | 4.1% | -6.65% | 8.15%
C/C(=C1/N=C(c2cc([N+](=O)[O-])ccc2Cl)N(c2ccc(Br)cc2)C1=O)c1cc2ccccc2oc1=O | 35.3% | 17.7% | 15.7% | 14.1% | 9.35% | 19.8%
COC(=O)C1CCC2C3CCCCC3CCC2C1(C)C(=O)OC (stereo unspecified) | -7.6% | 2% | -4.55% | -28.4% | 5.7% | 2.05%
Oc1ccc(Cl)c2cccnc12 | 98.9% (active) | 99.5% (active) | 99.2% (active) | 97.8% (active) | 99.3% (active) | 97.7% (active)
CC1=CCC(=O)O1 | 2.15% | 8.2% | -1.7% | 12.2% | -7.75% | 15.3%
CC(O)CC(C)(C)O (stereo unspecified) | 28.1% | 13.1% | 8.55% | 9.9% | 15.3% | 4.2%
c1ccc(C2=NC(c3ccccc3)N=C(c3ccccc3)N2)cc1 | -0.75% | 10.3% | 6.1% | -6% | 9.75% | 13.2%
CC(NC(=O)OCc1ccccc1)C(=O)Nc1ccc(C(=O)O)c(O)c1 (stereo unspecified) | 5.55% | -5.1% | 11.9% | -9% | 45.1% | -10.8%

SMILES | growth inhibition [1] | growth inhibition [2] | growth inhibition [3] | growth inhibition [4] | growth inhibition [5] | growth inhibition [6]
COc1ccc(C2=C(N)c3c(Cl)cccc3C2=O)cc1 | 6.35% | 3.4% | 30.2% | 14.8% | 21.5% | -58.2%
CCCCC/C(=C\c1ccccc1)C1OCC(COC(C)=O)O1 (stereo unspecified) | -37.6% | -5.8% | -2.25% | -30.2% | 40.8% | -2.6%
CCC1c2c(cc(=O)[nH]c2O)C(=O)N1Cc1ccccc1 (stereo unspecified) | 12.3% | 6.4% | 7.75% | 4.25% | 1.15% | -0.1%
CC(Cc1ccco1)(C(=O)O)C(=O)O | 11.8% | 16.3% | -14.8% | -1.3% | -11.8% | -11.6%
COc1ccc2c(N=[N+]=[N-])c(-c3ccccc3)c(=O)oc2c1 | 11.8% | 2.6% | 35.6% | 17.2% | 3.15% | 30.9%
CCOC(=O)c1cc(Cl)nc(Cl)c1 | 6.95% | -16.6% | -1.8% | -3.15% | 4.5% | -10.4%
CC(C)(N=NC(C)(C)C(=O)NCCO)C(=O)NCCO | -6.15% | -6.65% | 0.85% | 19.7% | 2% | -0.65%
CC(=O)C1(N=Nc2ccc(S(N)(=O)=O)cc2)CCOC1=O (stereo unspecified) | 1.35% | -11.3% | -27.1% | 32.4% | -29.4% | 22.7%
CCCN1CCc2c([nH]c3cc(OC)ccc23)C1C (stereo unspecified) | 27.9% | -4.15% | -5.05% | 1.9% | 7.35% | 3.2%
NC(N)=NC(CC(=O)O)c1ccccc1 (stereo unspecified) | -1.15% | -20% | -26.4% | -26.2% | -46.4% | 10.2%
C=CCCCCCCCCC(N)=O | -12.6% | -8.4% | 4.15% | -1.8% | 13.2% | -14.6%
Cc1ccc(N=Nc2ccc(O)c(CN(C)C)c2)cc1C | -26.4% | -29.5% | 48.5% | -11% | 49% | 36.2%
CC(=O)C(C(C)=O)[N+](=O)[O-].CC(=O)C(C(C)=O)[N+](=O)[O-].[Cu] | 17.1% | -2.95% | -6.75% | -40.5% | 23.6% | 10.6%
COC(=O)[C@@H](CO)NC(=O)OC(C)(C)C | -27.6% | -15% | -24.1% | 21.6% | 9.4% | -12.8%
CC(C)C1=CC2=CCC3C(C)(COC(=O)CSC(C)(C)C)CCCC3(C)C2CC1 (stereo unspecified) | 14.2% | -2.25% | 31.6% | 18.6% | -1.9% | 20.2%
COc1ccc(C2COc3c(ccc(OC)c3OC)C2=O)cc1OC (stereo unspecified) | -20.7% | -1% | -1.2% | -6.5% | -0.5% | -18.5%
O=[N+]([O-])c1ccc(S(=O)(=O)/N=C/c2ccccc2)cc1 | 2.2% | 9.25% | 8.75% | 14.7% | 14.4% | 12.3%
N#CC(NCCc1ccccc1)c1ccccc1 (stereo unspecified) | 2.45% | -3.1% | -32.8% | -20.1% | -56.7% | -3.95%
O=C=Nc1ccccc1[N+](=O)[O-] | -4.25% | -28% | -15.8% | -65.5% | -0.55% | -9.2%
O=C(COc1cc(Cl)ccc1Cl)NCc1ccc(Cl)cc1 | 15.2% | 2.1% | 12.6% | 10.1% | 34.1% | 14.8%
